HT1080 IDH1KD tx = HT-1080 IDH1 knockdown cell toxicity (counter line); HT-1080 IDH1 knockdown viability, ATP luminescence, 48 h; Potency, µM (doses to about 46.1 µM), for inactives: top-dose activity, negative = toxicity, hits mostly cytotoxic; 360,000 tested, 2% active; AID 686971;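 note: 0% = DMSO wells and -100% = cell-free medium wells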
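HT-1080-IDH1KD cells (IDH1 knocked down), 750/well in RPMI with 5% FBS, treated with compound 48 h at 37 degrees C. Viability by CellTiter-Glo luminescence, normalised to DMSO and no-cell wells; concentration-response curves classed.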
KB-V1 MDR tox = kills drug-selected multidrug resistant KB-V1 cells; KB-V1 MDR cells viability, CellTiter-Glo, 72 h; Potency, µM (doses to about 46.1 µM), actives largely listed as cytotoxic; 400,000 tested, 3.4% active; note: % is set by controls: 0 for no effect and ±100 for the full control effect; nearly all actives have a fitted effect of over 60% in size
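Cytotoxicity toward P-gp-expressing KB-V1 cells was determined as loss of CellTiter-Glo luminescence after 72 h at 37 degrees C. Compounds were tested in quantitative HTS format across a concentration range, with curves fitted to normalized data.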
KB-3-1 tox = KB-3-1 parental cell cytotoxicity; 400,000 tested, 1.4% active; Potency, µM (titrated, usually from 46.1 µM), most hits filed as cytotoxic; KB-3-1 viability, CellTiter-Glo ATP luminescence, 72 h; note: % is set by controls: 0 for no effect and ±100 for the full control effect; nearly all actives have a fitted effect of over 60% in size
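Parental KB-3-1 viability, qHTS format: 72 h compound exposure, 37 °C; CellTiter-Glo; media-only wells and DMSO plates as controls; concentration-effect fits on corrected data.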
SW480 rereplic = induces DNA re-replication in SW480 colon adenocarcinoma cells | Potency, µM (series often up to 46.1 µM), without a hit: top-dose re-replication activation, actives largely listed as activators | 340,000 tested, 1.8% active | SW480 DNA re-replication, Hoechst DNA content imaging, 48 h; note: % of control where 0% means no effect; nearly all actives have a fitted effect of over 55% in size
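Image-based read-out: total Hoechst fluorescence of nuclei (405 nm excitation, 500-530 nm emission), with hits raising the fraction of high-intensity nuclei. SW480 colon cells incubated 48 hr with compounds at 37 C.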
MCF10A rerep = DNA re-replication induction in MCF 10a cells; AID 624296; Potency, µM (top dose mostly 46.1 µM), for inactives: top-dose activity, positive = re-replication, hits mostly activators; MCF 10A DNA re-replication, Hoechst nuclear intensity, 48 h; 350,000 tested, 2.9% active; note: % of control where 0% means no effect; nearly all actives have a fitted effect of over 50% in size
HT1080NT lethal = kills 2HG-producing HT-1080-NT fibrosarcoma cells. HT-1080-NT fibrosarcoma viability, CellTiter-Glo ATP luminescence, 48 h. Potency, µM (top dose mostly 46.1 µM), without a hit: at the top dose activity, negative = less viability, actives largely listed as cytotoxic. 360,000 tested, 1.6% active;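 note: NT is the 2HG producing partner of a matched IDH1 knockdown line; 0% = DMSO-treated cells and -100% = media-only wells without cells; nearly all actives have a fitted effect of over 55% in size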
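HT-1080-NT fibrosarcoma cells (2HG-overproducing), 750 cells/well in RPMI with 5% FBS, dosed after 2 h and incubated 48 h at 37C. CellTiter-Glo luminescence normalized to DMSO and no-cell wells; concentration-response curves fitted and classed.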
Numbers without * were called inactive; i = inactive; ? = inconclusive; / = no result shown; ! = not confirmed by another sample; [ ] = remark or other dose. An excerpt weighted towards active compounds, which were near 8% of everything screened. Calls come from the whole dose curve; as a rule, active = well fitted curve in the direction sought with a large enough effect; inconclusive = small, poorly fitted or top-dose-only effect, or another doubt; inactive = no such curve, though single readings can be large; an effect the other way counts as inactive or inconclusive. Potency is the fitted concentration of half-maximal effect.

SMILES	HT1080 IDH1KD tx	KB-V1 MDR tox	KB-3-1 tox	SW480 rereplic	MCF10A rerep	HT1080NT lethal
Cc1ccc(NC(=O)CN2C(=O)CN=C(c3ccccc3)c3ccccc32)c(C)c1	/	i	i	/	/	/
C[C@H](N)[C@@H](O)c1ccccc1	/	/	/	-6%[20.6 µM]	-6%[20.6 µM]	/
CN1C(=O)CC(=O)N(c2ccccc2)c2cc(Cl)ccc21	/	/	/	0%	4%	/
CCCCn1c(O)c(/C=C2/C=CC=N2)c(=O)[nH]c1=O	?	i	i	?	?	15µM*
CC(C)C(=O)Nc1ccc(C(=O)NCc2cccnc2)cc1	23µM*	i	i	0.52µM*	6%	?
CCOc1ccc(N=Cc2c(O)n(Cc3ccccc3)c(=S)[nH]c2=O)cc1	19%	i	i	-9%	-24%	24%
CCN(CC)S(=O)(=O)c1ccc(NN=C(C#N)C#N)cc1	-27%	i	i	16%	10µM*	-24%
Nc1nc(N)nc(NC2CC2)n1	/	/	/	1%	3%	/
C[C@H]1CCCC(=O)CCC/C=C/c2cc(O)cc(O)c2C(=O)O1	6%	16µM*	i	-30%	-16%	0%
C=CCn1c(O)c(C(CC)=Nc2ccc(N(CC)CC)cc2)c(=O)[nH]c1=O	-2%	15µM*	23µM*	-4%	-1%	2%
CCCNS(=O)(=O)c1ccc(OCC(=O)N2CCN(Cc3ccc4c(c3)OCO4)CC2)c(C)c1	?	i	i	21%	18%	12µM*
Cc1cc(C)cc(-n2c(=O)[nH]c3ccccc3c2=O)c1	/	i	i	/	/	/
COC(=O)c1ccccc1C(=O)c1ccc(OCCN2CCCCC2)cc1	/	/	/	-6%	?	/
C[N+](C)(C)CC1CCCc2ccccc2C1=O (stereo unspecified)	5.8µM*	i	?	16%	13µM*	?
CCCCCn1c(N)c(C(=O)NCCN2CCOCC2)c2nc3ccccc3nc21	18µM*	?	?	2.9µM*	?	16µM*
COc1cc2c(c(OC)c1OC)-c1ccc(C(=O)O)cc1[C@@H](NC(C)=O)CC2	/	i	i	-1%	-1%	/
CCOc1ccc2c3c1O[C@H]1[C@@H](O)C=C[C@H]4[C@@H](C2)N(C)CC[C@@]341	/	/	/	0%	-1%	/
Nc1ccc2c3c(cccc13)CC2	-1%	i	i	16µM*	16µM*	-12%
COc1ccccc1N1CCN(Cc2ccccc2Cl)CC1	13%	21µM*	i	1%	?	25%
CC(C)Cc1nc2cccnc2n1C1CCNCC1	/	i	i	/	/	/
COc1ccccc1CCNC1CCC(C)CC1 (stereo unspecified)	2%	i	i	26%	-5%	-2%
COc1ccc(Br)cc1C1SCC(=O)Nc2c1c(C)nn2-c1ccccc1C (stereo unspecified)	/	i	?	/	/	/
CCCCNC(=O)c1c(N)n(Cc2ccc3c(c2)OCO3)c2nc3ccccc3nc12	2%	i	i	9%	6%	-2%
COc1cc(/C=N/Nc2ccc(S(N)(=O)=O)cc2)cc(OC)c1OC	-6%	i	i	-2%	?	-11%
CC(=O)OC(C)(C)/C=C/C(=O)C(C)(O)C1C(O)CC2(C)C3CC=C4C(CC(O)C(=O)C4(C)C)C3(C)C(=O)CC12C (stereo unspecified)	0.046µM*	0.46µM*	0.16µM*	0.012µM*	?	0.12µM*
SMILES	HT1080 IDH1KD tx	KB-V1 MDR tox	KB-3-1 tox	SW480 rereplic	MCF10A rerep	HT1080NT lethal
N#CC(C#N)=NNc1ccc(-n2ccc(C(F)(F)F)n2)cc1	4.6µM*	i	?	?	?	?
CC1[C@H]2Cc3ccc(O)cc3[C@]1(C)CCN2CCc1ccccc1 (stereo partly specified)	15µM*	?	i	1µM*	-3%	?
Cc1ccc(-c2nc3ccccc3c(=O)n2-c2cc(C)ccn2)cc1	1%	15µM*	i	-6%	-3%	15%
CCn1c(=N)n(Cc2ccccc2F)c2ccccc21	-3%	i	i	0%	1%	-3%
CC(C)n1cc(C(=O)N(CC(=O)NC2CCCC2)Cc2ccccc2)cn1	1%	13µM*	i	6%	6%	5%
Cc1cccc(NC(=S)N/N=C/c2ccc([N+](=O)[O-])s2)c1	?	i	?	?	?	18µM*
COC1C(C)OC(OC2CC(C)(O)Cc3cc4c(c(O)c32)C(=O)c2c(O)cc3c(c2C4=O)OC2OC3(C)C(O)C(N(C)C)C2O)C(OC)C1(C)OC (stereo unspecified)	16µM*	i	0.46µM*	-8%	-10%	?
COc1ccc(CN(C)S(=O)(=O)c2nnc(NC(=O)c3ccccc3Br)s2)cc1	-1%	i	i	?	?	-29%
CC12CCC(=O)C=C1C=CC1C2CCC2(C)C(O)CCC12 (stereo unspecified)	-20%	2.1µM*	8.2µM*	4%	-20%	-4%
N#CC(c1ccccc1)c1cccc(Cl)n1 (stereo unspecified)	3%	i	i	?	10%	2%
COc1ccc(-n2c(/C=C/c3ccc(O)cc3)nc3ccccc3c2=O)cc1	?	?	?	-3%	0.82µM*	?
O=C(O)c1cccc2c1NC(C(=O)O)C1CC(Sc3ccccc3[N+](=O)[O-])C(Cl)C21 (stereo unspecified)	0%	i	i	-3%	0%	2%
C[N+](C)(C)CC1CCCC(C[N+](C)(C)C)C1=O (stereo unspecified)	3.7µM*	?	?	?	?	?
C=CCN=C=S	/	/	/	-1%	-1%	/
COC1=C(C)C(=O)C2=C(C1=O)C(CO)N1C(C#N)C3CC4C(C1C2N1CCOC41)N3C (stereo unspecified)	0.65µM*	0.58µM*	?	?	-2%	-17%
Cc1ccc(C2CC3CCC(C2)N3Cc2ccccc2F)cc1 (stereo unspecified)	15µM*	?	?	?	?	?
